# Source: PubChem BioAssay AID624202 (National Center for Advancing Translational Sciences (NCATS), 2012)
# In all, about 380,000 compounds went through this assay and about 4,000 (1.1%) were called active. Not shown: some 3% with an inconclusive outcome. What follows is part of a selection rich in actives, with near analogues and random picks from the rest. A number with no mark means an inactive call. Calls follow the shape of the dose curve; as a rule, active = well fitted activation curve with a large enough effect; inconclusive = small, poorly fitted or top-dose-only effect; inactive = no such curve, though single readings can be large or run the other way.
# Assay: qHTS Assay to Identify Small Molecule Activators of BRCA1 Expression; also: nearly all actives have a fitted effect of over 80% in size
# Settings: MCF7-BRCA1-FFLuc reporter, luminescence, 48 h; series mostly up to 46.1 µM; activation: at the top concentration
# In short: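 48 h compound treatment of MCF7-BRCA1-FFLuc cells (phenol-red free MEM, 37 °C), then 15 min with luciferase substrate and luminescence imaging.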
# Potency is read from the fitted curve at half-maximal effect.
SMILES,activation [%],Potency
Cc1sc(NC(=O)C2=COCCO2)c(C#N)c1C,,12.6 µM (active)
O=C(OCc1ccc(-c2ccccc2)cc1)c1cccc(O)c1,83.1,
C[C@H](NC(=O)c1ccccc1)C(=O)OCC(=O)c1c[nH]c2ccccc12,-34.3,
CC(=O)Nc1ccc(S(=O)(=O)N2CCN(c3ccccc3)CC2)cc1,3.72,
CCN(C(=O)CSc1nnc(-c2ccncc2)o1)c1ccccc1,7.95,
O=C(CSc1nc(=O)n(Cc2cccnc2)c2c1CCC2)Nc1ccc(F)cc1F,-12.5,
CC(C)=CCc1c(O)c(CC=C(C)C)c2occ(-c3ccc(O)cc3)c(=O)c2c1O,-9.95,
Fc1ccccc1COc1cccc2cccnc12,,7.94 µM (active)
CC(=O)NN=C(C)c1ccc(NC(=O)C2CC2)cc1,13.3,
CCc1ccc(NC(=O)Nc2ccncc2)cc1,,10 µM (active)
COc1cc2nc(SCC(=O)Nc3ccccc3F)n3nc(-c4ccccc4)nc3c2cc1OC,0,
O=C(NCCOc1ccccc1Cl)C(=O)Nc1ccccc1,-41.6,
Cc1ccc(Cc2c(-c3ccco3)nc3ccc(Cl)cn23)cc1,-32,
O=C(Nc1cccc(F)c1)[C@@H]1CCCN1,-1.33,
Cc1nc(N2CCOCC2)sc1C(=O)NN,-106,
CCOCCc1nn2c(=O)cc(COC(=O)CNC(=O)c3ccc(C(C)(C)C)cc3)nc2s1,6.51,
COc1ccc(-c2cc(-c3ccccc3)nc3c2COc2ccc(Cl)cc2-3)cc1,13.1,
CCC(C(=O)Nc1cc(OC)ccc1OC)n1c(=O)c(C(F)(F)F)nc2ccccc21 (stereo not drawn),0,
O=C1N/C(=N\N=C\c2ccco2)SC1Cc1ccc(F)cc1 (stereo not drawn),-4.99,
Cc1scc(C(=O)NNC(=S)NCC(C)C)c1C,2.45,
O=C(O)CCC(=O)Nc1ccc(N2CCOCC2)cc1,3.88,
COc1ccc(CNc2nc(-c3ccc(Cl)cc3)nn2C(=O)c2ccccc2)cc1,0.489,
COc1ccc(CN2C(=O)C(NC(=O)c3cccc(C)c3)(C(F)(F)F)N=C2c2ccccc2)cc1 (stereo not drawn),-23,
CCCCCCOC(=O)NCC(O)c1ccccc1 (stereo not drawn),,2.82 µM (active)
Cc1ccc(C=O)cc1Cl,18.6,
COc1ccc(NC(=O)c2cnc(Nc3ccc(C)c(Cl)c3)c3ccccc23)cc1OC,-4.92,
O=C(CSCc1cccs1)N1CCCC1,,12.6 µM (active)

SMILES,activation [%],Potency
Cc1ccc(S(=O)(=O)n2nc(-c3ccc(Cl)cc3)nc2NCc2ccccc2)cc1,2.77,
Cc1ccc(C)c(NC(=O)c2ccc(OC(=O)c3ccco3)cc2)c1,46.3,
COc1ccc(-c2cc(-c3ccc(F)cc3)nc3c2COc2ccccc2-3)cc1,11.9,
O=C(c1ccco1)N(Cc1cccs1)c1ccc(O)cc1,0,
COc1ccc(-c2nn3c(=O)cc(CN4CCN(C(=O)c5ccc(OC)c(OC)c5)CC4)nc3s2)cc1,0,
Cc1cc2ccccc2n1CCNC(=O)c1ccc(F)cc1,-31.6,
COc1ccc(NC(=O)Nc2ccc3nsnc3c2)cc1,,2.51 µM (active)
O=C(NCCC1=CCCCC1)c1ccc2c(c1)N(Cc1ccccc1F)C(=O)c1ccccc1S2(=O)=O,-29.5,
C/C(=N/NC(=O)c1ccc(NC(=O)c2ccc(F)cc2)cc1)c1ccccc1,,12.6 µM (active)
O=C(Nc1ccc2c(c1)OCCO2)C1CCCN(c2ncccn2)C1 (stereo not drawn),,10 µM (active)
COc1ccc(C2=Nc3cc(C)ccc3OC2)cc1,,11.2 µM (active)
COc1ccc(CCNc2nc(-c3ccc(F)cc3)cc(C(F)(F)F)n2)cc1OC,-34.7,
O=C(NCCN1CCCC(O)C1)c1cc(COc2c(F)cccc2F)on1 (stereo not drawn),5.2,
Cc1ccc(OCCCC(=O)Nc2ccc3c(c2)OCCO3)cc1,22.6,
CC(C)(C)c1ccc(OC2=CS(=O)(=O)c3ccccc32)cc1,,12.6 µM (active)
Cn1c(=O)nc2n(-c3ccc(Br)cc3)c3cccc(Cl)c3cc-2c1=O,-11.7,
CC(=O)N1CCc2cc(Br)cc(S(=O)(=O)CCC(=O)NCCc3ccc(Cl)cc3)c21,-2.1,
COc1ccccc1OCCNC(=O)CCNC(=O)c1ccccc1Cl,-0.0194,
Cc1cc(NC(=O)CC(C)C)cc(-c2nc3ncccc3o2)c1O,-5.81,
Brc1nc2ncnc(NCc3ccco3)c2[nH]1,13.2,
Cc1cc(C)cc(-n2ccnc2SCC(=O)Nc2nc3ccccc3s2)c1,9.67,
COc1ccc2c(c1)c(=O)c(S(=O)(=O)c1ccc(F)cc1)cn2CC(=O)Nc1ccc(C)cc1C,-0.838,
Cc1cc(C)cc(-n2c(SCC(=O)NCC3CCCO3)nc3c([nH]c4ccccc43)c2=O)c1 (stereo not drawn),-50.7,
COc1ccccc1C(=O)NCCn1cc(SCc2ccccc2Cl)c2ccccc21,-56.6,
CC(C)c1ccc(OCC(O)CN2CCN(c3ccccn3)CC2)cc1 (stereo not drawn),2.11,
CCOC(=O)N1CCN(S(=O)(=O)c2ccc(C(=O)Nc3ccc(F)cc3F)cc2)CC1,-70.1,
